High-throughput results (PubChem BioAssay)
An excerpt weighted towards active compounds, which were near 3.5% of everything screened.
Mtb UGM inh = blocks M. tuberculosis UGM enzyme; P9WIQ1; purified UGM, fluorescence polarization probe displacement; inhibition, % at 10 µM; 0.06% of 320,000 active; in the data active means inhibition above about 10%, passing the limit was not always enough
Target sequence (P9WIQ1 whole entry, looked up): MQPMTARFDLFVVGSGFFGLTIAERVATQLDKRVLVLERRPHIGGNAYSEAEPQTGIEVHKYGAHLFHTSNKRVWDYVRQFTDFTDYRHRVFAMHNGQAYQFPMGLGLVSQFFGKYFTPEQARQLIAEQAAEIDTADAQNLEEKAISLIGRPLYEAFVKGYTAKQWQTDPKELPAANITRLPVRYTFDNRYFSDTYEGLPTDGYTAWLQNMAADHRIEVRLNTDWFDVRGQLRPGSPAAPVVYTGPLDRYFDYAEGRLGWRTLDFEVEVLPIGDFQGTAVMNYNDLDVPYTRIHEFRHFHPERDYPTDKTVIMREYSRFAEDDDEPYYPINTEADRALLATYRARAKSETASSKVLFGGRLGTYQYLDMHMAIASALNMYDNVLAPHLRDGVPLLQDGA
Rv3671c protease = Rv3671c (M. tuberculosis) protease inhibition. P9WHR9. inhibition, % at 5.96 µM. 0.048% of 320,000 active. AID 2606; in the data active means inhibition above about 38%;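 further: extracellular domain of Rv3671c used as enzyme; 0% = enzyme with DMSO and 100% = no enzyme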
Mtb FBA inh = inhibitors of M. tuberculosis fructose-bisphosphate aldolase; P9WQA3; purified M. tuberculosis FBA, fluorescence read-out; inhibition, % at 1 µM; 2.3% of 360,000 active; AID 588726;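 further: 0% = vehicle and 100% = reference inhibitor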
GDH-TPI counter-1 = GDH-TPI coupled enzyme inhibition counter-screen; GDH-TPI coupled enzyme counterscreen, NADH absorbance; inhibition, % at 4.8 µM; 1.2% of 360,000 active; AID 588335; in the data active means inhibition above about 30%;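 further: 0% = DMSO wells and 100% = wells lacking the enzyme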
Mtb FBA inh conf = Mtb FBA inhibition, confirmed | 78% of 5,600 active | inhibition, % at 1 µM | shares compounds with Mtb FBA inh | purified M. tuberculosis FBA, fluorescence read-out;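 further: 0% = vehicle wells and 100% = reference inhibitor wells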
GDH-TPI counter-2 = inhibits GDH-TPI coupling enzymes, flagging Mtb FBA hits; shares compounds with Mtb FBA inh; GDH-TPI coupled enzyme counterscreen, fluorescence; inhibition, % at 1 µM; 81% of 5,600 active; in the data active means inhibition above about 10%
* hit, by the source's call; . = not tested or not shown; + = active, no number. Unless noted, no stated cut-off is given here; in the data, active means inhibition above about 27%; inactive means the rest.

SMILES	Mtb UGM inh	Rv3671c protease	Mtb FBA inh	GDH-TPI counter-1	Mtb FBA inh conf	GDH-TPI counter-2
COc1cccc(/C=N/NC(=O)Cn2cnc3c2c(=O)n(C)c(=O)n3C)c1OC	1	8	30*	-3	2	-2
CC1=C(C(=O)OCCOC(C)C)C(c2cccnc2)C2=C(CCCC2=O)N1 (stereo unspecified)	1	-2	31*	4	+	+
CC(=O)Nc1nn(C)c2nc(C)cc(C)c12	2	6	39*	-13	59*	50*
O=c1oc2c3c4c(cc2c2c1CCC2)OCCN4CCC3	-2	-16	97*	13	79*	58*
COc1ccc2c(c1)c1ncn(CCN3CCCCC3)c(=O)c1n2C	3	1	100*	10	107*	88*
COc1ccc(CC(=O)N/N=C(/C)CC(=O)N(C)c2ccccc2)cc1	-2	1	4	1	.	.
O=C(O)C1CCN(C(=O)CSc2nnc(-c3ccccc3)o2)CC1	3	-1	28*	7	71*	53*
O=C(NCc1ccc2c(c1)OCO2)C1CCCCC1	4	-5	-1	-11	.	.
COc1cc(C(=O)N(Cc2cccnc2)Cc2cc3cc4c(cc3[nH]c2=O)OCCO4)cc(OC)c1OC	2	-7	28*	17	110*	87*
COc1ccc(Nc2cc(C(=O)NC3CCCC3)c3ccccc3n2)c(OC)c1	1	-2	-2	4	.	.
CCOc1ccc(CCNC(=O)c2ccc3nc(CC)c(CC)nc3c2)cc1	-2	-6	3	15	.	.
CCOc1ccc(-c2cccc(NC(=O)c3cccs3)c2)nn1	0	-2	-1	-7	.	.
CCN(CC)Cc1c(O)ccc2c(=O)c(-c3ccccc3Cl)coc12	1	4	85*	31*	+	+
Cc1ccsc1C(=O)OC(C)C(=O)NC1CCCCC1C (stereo unspecified)	.	.	6	-3	.	.
O=C1CCCCc2sc(Br)c([N+](=O)[O-])c2N1	0	0	-1	10	.	.
CCOC(=O)C1CCN(S(=O)(=O)c2ccc(C(C)(C)C)cc2)CC1	0	-1	-3	-4	.	.
COc1ccc(CNC(=O)C2CCN(S(=O)(=O)c3ccc4c(c3)CC(C)N4C(=O)C3CC3)CC2)cc1 (stereo unspecified)	-1	-1	-1	4	.	.
CCOc1ccc(-c2cc(C(=O)NCCCN3CCCC3)c3ccccc3n2)cc1	2	-11	28*	21	12	16*
COc1ccc(Oc2cccc(Cl)c2CNC(=O)CCCC(=O)O)cc1	-5	5	2	-6	.	.
CC(C)CCOCC(=O)Oc1ccccc1C(=O)O	-2	3	34*	-3	-5	-4
CCOc1ccc(C(C(=O)NCC2CCCO2)N(C(=O)c2snc(C(N)=O)c2N)c2cccc(F)c2)cc1 (stereo unspecified)	0	-4	34*	9	91*	72*
Cc1ccsc1/C=N/NC(=O)c1cccs1	1	-3	-3	25	.	.
COc1ccc(/C=C/C(=O)c2ccc(O)cc2)cc1CN1CCOCC1	2	-12	1	24	.	.
COc1ccc(/C=N/n2c(C)nc3ccccc3c2=O)cc1OC	0	-14	0	7	.	.
O=C(Oc1ccc2ccc(=O)oc2c1)c1ccccc1	1	2	63*	14	50*	41*
SMILES	Mtb UGM inh	Rv3671c protease	Mtb FBA inh	GDH-TPI counter-1	Mtb FBA inh conf	GDH-TPI counter-2
O=C(N/N=C/c1cccc2ccccc12)c1cccnc1	0	-9	-4	24	.	.
COCCOC(=O)C1=C(C)NC2=C(C(=O)CC(C)(C)C2)C1c1cccnc1 (stereo unspecified)	0	-6	39*	1	+	+
CC(=O)Nc1ccc(-c2nc3cc(Cl)ccc3o2)cc1	2	-11	29*	21	+	+
COc1ccc(C(O)c2ncc(-c3ccc4ccccc4c3)[nH]2)cc1 (stereo unspecified)	.	.	32*	5	+	+
CN(CCOc1ccccc1)C(=O)c1cc(S(=O)(=O)N2CCOCC2)ccc1Cl	-1	6	31*	8	146*	116*
COc1ccc(NS(=O)(=O)c2ccc(C)c(NC(=O)CN3C(=O)NC4(CCCC4)C3=O)c2)cc1	1	2	2	6	.	.
CC1=C(C#N)C(c2cccnc2)C2=C(CC(c3ccc(Cl)cc3)CC2=O)N1 (stereo unspecified)	2	1	70*	8	6	-1
Cc1cc(C(=O)OCC(=O)c2cccs2)ccc1[N+](=O)[O-]	.	.	-3	13	.	.
CCCCNc1c(-c2ccc(SC3CCCCC3)c(OC)c2)nc2ccc(C)cn12	2	0	50*	15	+	193*
CN1CCN(CCCNC(=O)c2cc3c(-c4ccc(Cl)cc4)nn(C)c3s2)CC1	.	-17	28*	13	62*	57*
O=C(O)c1ccc(-c2ccccn2)s1	2	0	2	-8	.	.
CCn1c(SCC(=O)N2CCCc3ccccc32)nnc1-c1cccs1	-3	2	0	3	.	.
CCN(CC)CCN(Cc1cc2cc3c(cc2[nH]c1=O)OCO3)C(=S)NCC1CCCO1 (stereo unspecified)	2	-1	56*	17	95*	70*
Cn1c(C(=O)N2CCC(C(=O)NCc3ccccc3)CC2)cc2sccc21	-2	4	1	5	.	.
N#Cc1cc2c([nH]c1=O)CCCC2	-1	2	68*	5	97*	91*
COCCC1CCCCN1C(=O)c1cccc(OC2CCN(S(C)(=O)=O)CC2)c1 (stereo unspecified)	-1	.	3	4	.	.
COc1ccccc1C(O)c1ncc(-c2cccc3ccccc23)[nH]1 (stereo unspecified)	.	.	60*	11	+	+
O=c1c(-c2ccccc2Cl)coc2c(CN3CCCCC3)c(O)ccc12	3	-4	80*	13	64*	60*
NC(=O)NCCC1=CCCCC1	-2	-2	1	7	.	.
COc1ccc(CCNc2nc(=O)[nH]nc2C)cc1OC	-3	2	0	2	.	.
CCC(=O)c1ccc(OCC(O)CNC2CCCC2)cc1 (stereo unspecified)	-2	4	-2	-8	.	.
Cc1ccc(CNC(=O)CN(C(=O)C2(C)CC(=O)N=C3C=CC=CN32)c2ccccc2)cc1 (stereo unspecified)	2	5	74*	2	-1	-2
CN(C)c1ccc(-c2ccnc3c2CC(C)(C(=O)NCc2ccc(F)c(F)c2)O3)cc1 (stereo unspecified)	.	.	44*	25	103*	78*
O=C(NNc1nc2cc3c(cc2s1)OCO3)c1ccc(F)cc1	4	-2	5	-13	.	.
